An excerpt weighted towards active compounds, which were near 2.2% of everything screened.
PGC1a acetyl inh: inhibitors of PGC1a acetylation signal, primary screen, cell-based, U2OS, AlphaScreen, inhibitor mode | AlphaScreen anti-acetyl-lysine; with virally co-expressed GCN5 acetyltransferase | inhibition, % at 15.6 µM | AID 651687, 2012 | 0.17% of 350,000 active;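 active = every replicate shows inhibition of at least 40%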;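 note: 0% = neutral control wells and 100% = positive control wells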
PAX8 reporter: inhibitors of PAX8-driven TPO luciferase reporter, primary screen, RMG-I cells, single concentration | SteadyGlo, 24 h | inhibition, % at 12.6 µM | 1.2% of 360,000 active | AID 652154, 2013;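 active = mean replicate inhibition at least 60% with every replicate also reaching 60%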;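 note: luciferase light reporting Pax8 driven TPO promoter activity; plate controls were median of neutral control wells for no effect and mitoxantrone controls for full effect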
LMP1 NFkB inh: EBV LMP1-driven NF-kappaB luciferase reporter inhibitors, primary screen, cell-based, luminescence, single point; LMP1-induced NF-kappaB luciferase reporter cells; inhibition, % at 12.5 µM; 0.69% of 350,000 active; AID 504558, 2011; in the data active = inhibition above about 41%;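 note: 0% = neutral control wells and 100% = reference inhibitor control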
MITF TRPM1 inh: inhibitors of MITF-dependent TRPM1 promoter reporter, primary screen, cell-based, SK-MEL-5, single point, luciferase. SK-MEL-5 TRPM1 promoter luciferase, 24 h. inhibition, % at 12.5 µM. 0.83% of 330,000 active. AID 488899, 2010;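 active = mean inhibition across replicates of 60% or more, whatever share of single replicates reaches that level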
LGR2 inh: inhibitors of bursicon-induced LGR2 CRE-luciferase signal, primary screen, cell-based, HEK293, CRE-luciferase reporter, bursicon stimulation; Drosophila bursicon receptor LGR2 (rickets); bursicon-stimulated, 4 h; inhibition, % at 9.99 µM; 0.35% of 380,000 active; AID 720647, 2013;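 active = drop in luminescence signal, shown as inhibition above about 50% in the replicate tests, limit read from the data, passing the limit was not always enough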;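 note: agonist challenge used bursicon conditioned medium at about half maximal strength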
EWS-Fli block: EWS/Fli-driven NR0B1 reporter inhibitors, primary screen, A673 cells, NR0B1 luciferase, luminescence, MLPCN library; inhibition, % at 12.6 µM; viability-normalised; 0.67% of 350,000 active;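 active = mean inhibition of at least 50% after viability correction, with every replicate also passing that limit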;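 note: firefly luciferase signal divided by Alamar Blue viability fluorescence both relative to DMSO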
* marks the source's active call; other numbers are inactive results.

Screening COc1cccc(CNC(=O)[C@@H]2[C@@H](CO)[C@@H]3Cn4c(cccc4=O)[C@H]2N3C(=O)C2CCC2)c1 returned LGR2 inh -2 and EWS-Fli block -3.
Screening O=C(c1ccccc1Cl)N1CCNCC1 returned PGC1a acetyl inh 67*, LMP1 NFkB inh 2, MITF TRPM1 inh 0 and LGR2 inh -5.
For CCCNC(=O)COC(=O)/C=C/c1ccco1 the results were PAX8 reporter 88*, LMP1 NFkB inh -2, MITF TRPM1 inh -4, LGR2 inh 3 and EWS-Fli block -1.
Oc1c(I)cc(I)c2cccnc12 was read as PGC1a acetyl inh 7, PAX8 reporter 100*, LMP1 NFkB inh -3, MITF TRPM1 inh 20 and EWS-Fli block 52*.
C/C(=N\NC(=O)c1ccc(Cl)c(Cl)c1)c1ccccn1 was read as PAX8 reporter 63*, LMP1 NFkB inh 73*, MITF TRPM1 inh 65*, LGR2 inh 15 and EWS-Fli block -1.
Screening CCNC(=O)C[C@H]1CC[C@H](NC(=O)NC2CCCCC2)[C@@H](CO)O1 returned PGC1a acetyl inh -7, PAX8 reporter -18, LGR2 inh 8 and EWS-Fli block -2.
`Cc1ccc(NC(=O)Cc2cc(C(=O)O)c3ccccc3n2)c(C)c1` gave PAX8 reporter 70*, LMP1 NFkB inh 9, MITF TRPM1 inh 7, LGR2 inh 19 and EWS-Fli block 13.
C[C@H]1CN([C@@H](C)CO)C(=O)Cc2cc(NS(=O)(=O)c3cn(C)cn3)ccc2O[C@@H]1CN(C)CC1CCCCC1 was read as PGC1a acetyl inh 1, PAX8 reporter -6, LGR2 inh 3 and EWS-Fli block -4.
`O=C(c1ccccn1)N1C[C@@H]2[C@H](c3ccccc31)[C@@H](CO)N2C(=O)C1CC1` gave PGC1a acetyl inh 2, PAX8 reporter -24, LGR2 inh -8 and EWS-Fli block -7.
C(=C\c1ccccc1)/C=N/N1CCN(c2ccccn2)CC1 was read as PGC1a acetyl inh 3, LMP1 NFkB inh 85* and MITF TRPM1 inh -82.
`CC(=O)c1c(C)[nH]c(C(=O)Nc2cc(C)cc(C)c2)c1C` gave PGC1a acetyl inh -18, LMP1 NFkB inh 2 and MITF TRPM1 inh -14.
For CO[C@H]1CN(C)C(=O)c2cc(NC(=O)C3CC3)ccc2OC[C@H](C)N(Cc2ccncc2)C[C@@H]1C the results were PAX8 reporter -10, LGR2 inh -11 and EWS-Fli block 2.
`COc1ccccc1CNC(=O)COC(=O)Cc1c(F)cccc1Cl` gave PGC1a acetyl inh 12, PAX8 reporter 66*, LMP1 NFkB inh 10, MITF TRPM1 inh 2, LGR2 inh -1 and EWS-Fli block -4.
CCOc1cc(/C=N/Nc2cccc(C(=O)O)c2)ccc1OC(=O)c1ccccc1 was read as PGC1a acetyl inh -4, PAX8 reporter 67*, LMP1 NFkB inh 59*, MITF TRPM1 inh 91*, LGR2 inh 64* and EWS-Fli block -48.
COc1ccc(OCc2cc(-c3ccc(Cl)cc3)no2)cc1 was read as PGC1a acetyl inh 0, PAX8 reporter -19, LMP1 NFkB inh -4, MITF TRPM1 inh 5, LGR2 inh 1 and EWS-Fli block 46.
`COc1ccc(NC(=O)C2Cc3c(-c4cccc(C(N)=O)c4)ccnc3O2)cn1` (configuration not stated) gave PGC1a acetyl inh 1, PAX8 reporter 15, LGR2 inh -2 and EWS-Fli block 1.
COc1ccc(/C(C)=N/NC(=O)c2cccc(S(=O)(=O)N3CCCC3)c2)c(O)c1 was read as PAX8 reporter 66*, LMP1 NFkB inh 16, MITF TRPM1 inh 73*, LGR2 inh 31 and EWS-Fli block -1.
For Cc1ccc(-c2ccc3c(c2)O[C@@H](CN(C)C(=O)Nc2ccc(F)cc2)[C@H](C)CN([C@H](C)CO)S3(=O)=O)cc1 the results were PGC1a acetyl inh -4, LGR2 inh 17 and EWS-Fli block 29.
`COc1ccc(C=CC(=O)c2ccc([N+](=O)[O-])cc2)cc1` gave PGC1a acetyl inh -9, PAX8 reporter -20, LMP1 NFkB inh 7, MITF TRPM1 inh 5, LGR2 inh -5 and EWS-Fli block -9.
For Cc1nc(CN(C)c2ncnc3ccc(-c4ccc5c(c4)OCO5)cc23)cs1 the results were PGC1a acetyl inh 14, PAX8 reporter 66*, LGR2 inh 24 and EWS-Fli block 37.
Screening COc1ccc(CCNC(=O)Cn2nc(C)c3c(C)n(-c4ccccc4)nc3c2=O)c(OC)c1 returned PAX8 reporter 12, LMP1 NFkB inh 8, MITF TRPM1 inh 11, LGR2 inh 8 and EWS-Fli block -5.
For COc1ccc(/C=N/Nc2nccnc2Cl)c(OC)c1 the results were PGC1a acetyl inh -5, PAX8 reporter -103, LMP1 NFkB inh -19, MITF TRPM1 inh -84, LGR2 inh -22 and EWS-Fli block -116.
For COc1ccc(O)c(/C=N/NC(=O)c2ccc(N3CCCC3=O)cc2)c1 the results were PGC1a acetyl inh -3, PAX8 reporter 106*, LMP1 NFkB inh 22, MITF TRPM1 inh 6, LGR2 inh 2 and EWS-Fli block -1.
COc1ccc(S(=O)(=O)Nc2ccc3c(c2)C(=O)N([C@@H](C)CO)C[C@H](C)[C@H](CN(C)C(=O)CCC(F)(F)F)OCCCC[C@@H](C)O3)cc1 was read as PGC1a acetyl inh -10, PAX8 reporter 10, LGR2 inh 8 and EWS-Fli block 0.
`CN(c1ccccc1)c1ccc(/C=C/[N+](=O)[O-])cc1` gave PAX8 reporter -4, LMP1 NFkB inh 18, MITF TRPM1 inh 92*, LGR2 inh 102* and EWS-Fli block 64*.
Screening CN(Cc1nccn1C)C(=O)c1cc(COc2ccc3ncccc3c2)on1 returned PGC1a acetyl inh 3, PAX8 reporter -7, LMP1 NFkB inh 6, MITF TRPM1 inh 7 and EWS-Fli block -2.

Compound activity from PubChem BioAssay.
